# Where “and” joins values, the source holds several entries; their conditions need not be identical. Identical values can stand only once. Inconclusive results are not listed. A call without a number means that no potency is given here. Unmarked numbers belong to inactive results. Calls of active or inactive are those of the source. Calls follow the shape of the dose curve; as a rule, active = well fitted curve in the direction sought with a large enough effect; inconclusive = small, poorly fitted or top-dose-only effect, or another doubt; inactive = no such curve, though single readings can be large; an effect the other way counts as inactive or inconclusive.
# Columns and labels:
# [1] = target: Cytochrome P450 3A7 (Homo sapiens) (UniProt P24462); experiment: Cytochrome P450 family 3 subfamily A member 7 (CYP3A7) small molecule antagonists: luciferase biochemical qHTS assay (AID 1963596); also: nearly all actives have a fitted effect of over 40% in size
# Procedure, shortened: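 P450-Glo luminescent assay: CYP3A7 enzyme converts a proluciferin substrate to luciferin, detected by luciferase reagent; light proportional to activity. Compounds in DMSO preincubated 10 min with enzyme-substrate mix at room temperature, then NADPH regeneration added for 1 h.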
# [2] = Viability qHTS for spleen associated tyrosine kinase inhibitor (SYKi) naive MV4-11 cells (AID 1963823); also: nearly all actives have a fitted effect of over 40% in size; also: potency is read from the fitted curve at half-maximal effect
# Procedure, shortened: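 Cells: MV4-11, SYK inhibitor naive, 500 per well. Treatment: library compounds, 72 hr, 37 C, 5% CO2. Read-out: CellTiter-Glo luminescence after 10 min RT.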
# [3] = Viability qHTS for spleen associated tyrosine kinase inhibitor (SYKi) drug resistant MV4-11 cells (AID 1963824); also: nearly all actives have a fitted effect of over 35% in size; also: potency is read from the fitted curve at half-maximal effect
# Procedure, shortened: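 SYK inhibitor-resistant MV4-11 AML cells, 500 per well, added to predispensed compounds and incubated 72 hr at 37 C, 5% CO2. Viability measured by CellTiter-Glo luminescence after 10 min at room temperature.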
# [4] = Cellular viability qHTS for adrenocortical cancer (ACC) cell line SW-13 (AID 1963989); conditions: SW-13 ACC cells viability, CellTiter-Glo, 48 h; activity (max response): active compounds read low;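 also: cells grown in serum-free medium with ITS supplement; nearly all actives have a fitted effect of over 65% in size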
# Procedure, shortened: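 IC50 and maximal-response values come from four-parameter logistic fits of titration data. SW-13 cells in serum-free medium received compounds (up to 46 uM final) for 48 h before CellTiter-Glo luminescence.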
# [5] = Cellular viability qHTS for adrenocortical cancer (ACC) cell line NCI-H295R (AID 1963990); also: nearly all actives have a fitted effect of over 60% in size; also: potency is read from the fitted curve at half-maximal effect
# Procedure, shortened: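 Adrenocortical carcinoma cells, suspended at 300 000 cells/mL in serum-free DMEM plus ITS, rested overnight before pin transfer of compound. After two days' incubation, ATP-dependent luminescence was recorded and curve-fitted.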
# Sequence of Cytochrome P450 3A7 (Homo sapiens) (P24462 whole entry, looked up): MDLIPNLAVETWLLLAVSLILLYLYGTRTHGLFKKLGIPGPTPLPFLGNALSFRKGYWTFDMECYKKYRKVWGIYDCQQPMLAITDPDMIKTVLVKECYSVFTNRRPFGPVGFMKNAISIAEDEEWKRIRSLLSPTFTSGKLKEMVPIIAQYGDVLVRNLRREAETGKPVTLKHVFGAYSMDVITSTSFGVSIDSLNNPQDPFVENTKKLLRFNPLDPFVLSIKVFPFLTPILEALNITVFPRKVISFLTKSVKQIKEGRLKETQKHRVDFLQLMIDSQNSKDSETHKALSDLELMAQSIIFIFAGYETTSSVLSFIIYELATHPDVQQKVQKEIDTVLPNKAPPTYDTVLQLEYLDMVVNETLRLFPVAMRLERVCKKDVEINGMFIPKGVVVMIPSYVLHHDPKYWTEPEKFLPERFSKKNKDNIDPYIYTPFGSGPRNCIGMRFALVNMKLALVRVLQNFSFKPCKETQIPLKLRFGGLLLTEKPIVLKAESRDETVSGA
compound,measurement,setting,value
CC(=O)NC(=O)c1ccccc1O,Potency,[1],inactive
same,Potency,[2],inactive
same,Potency,[3],inactive
same,activity (max response),[4],-23.9%
same,Potency,[5],inactive
O=C(O)c1ccccc1-c1ccc(C(F)(F)F)cc1,Potency,[1],inactive
same,Potency,[2],inactive
same,Potency,[3],inactive
same,activity (max response),[4],8.51%
same,Potency,[5],inactive
CN1CC(=O)NC1=N,Potency,[1],inactive
same,Potency,[2],inactive
same,Potency,[3],inactive
same,activity (max response),[4],5.44%
same,Potency,[5],inactive
COC(=O)c1cc(S(N)(=O)=O)ccc1OC,Potency,[1],inactive
same,Potency,[2],inactive
same,Potency,[3],inactive
same,activity (max response),[4],6.75%
same,Potency,[5],inactive
CCN1CCN(C(=O)N[C@@H](C(=O)N[C@@H]2C(=O)N3[C@@H]2SC(C)(C)[C@H]3C(=O)O)c2ccccc2)C(=O)C1=O,Potency,[1],inactive
same,Potency,[2],inactive
same,Potency,[3],inactive
same,activity (max response),[4],12.1%
same,Potency,[5],inactive
CCn1cc(C(=O)O)c(=O)c2cc3c(cc21)OCO3,Potency,[1],inactive
same,Potency,[2],inactive
same,Potency,[3],inactive
same,activity (max response),[4],-2.41%
same,Potency,[5],inactive
O=C1c2ccccc2C(=O)C1c1ccccc1,Potency,[1],inactive
same,Potency,[2],inactive
same,Potency,[3],inactive
same,activity (max response),[4],5.96%
same,Potency,[5],inactive
CN1CCN(C(=O)C2CCCCC2)CC1,Potency,[1],inactive
same,Potency,[2],inactive
same,Potency,[3],inactive
same,activity (max response),[4],7.59%
same,Potency,[5],inactive
NC(N)=NCCC[C@H](N)C(=O)O,"activity change, negative = inhibition",[1],2.52% [at 4.83 µM]
same,viability (% of control),[2],90.4% [at 4.97 µM]
same,"viability, % of control",[3],98.3% [at 4.97 µM]
same,activity (max response),[4],-3.82%
same,"activity change, negative = viability loss",[5],-23.9% [at 3.81 µM]
NC(=O)c1ncn([C@@H]2O[C@H](CO)[C@@H](O)[C@H]2O)c1N,Potency,[1],inactive
same,Potency,[2],inactive
same,Potency,[3],inactive
same,activity (max response),[4],3.4% and 2.54%
same,Potency,[5],inactive
CN(C)C(=O)Oc1cccc([N+](C)(C)C)c1,Potency,[1],inactive
same,Potency,[2],inactive
same,Potency,[3],inactive
same,Potency,[5],inactive
Cc1c(NC(=O)c2cccnc2)c(=O)n(-c2ccccc2)n1C,Potency,[1],inactive
same,Potency,[2],inactive
same,Potency,[3],inactive
same,Potency,[5],inactive
CCCn1cnc2c1c(=O)n(CCCCC(C)=O)c(=O)n2C,Potency,[1],inactive
same,Potency,[2],inactive
same,Potency,[3],inactive
same,Potency,[5],inactive
CC[C@H]1OC(=O)[C@H](C)[C@@H](O[C@H]2C[C@@](C)(OC)[C@@H](O)[C@H](C)O2)[C@H](C)[C@@H](O[C@@H]2O[C@H](C)C[C@H](N(C)C)[C@H]2O)[C@](C)(O)C[C@@H](C)CN(C)[C@H](C)[C@@H](O)[C@]1(C)O,Potency,[1],inactive
same,Potency,[2],inactive
same,Potency,[3],inactive
same,Potency,[5],inactive
CC(C)NC[C@@H](O)COc1ccc(CC(N)=O)cc1,Potency,[1],inactive
same,Potency,[2],inactive
same,Potency,[3],inactive
same,Potency,[5],inactive
CC1(C)Oc2ccc(C#N)cc2[C@@H](N2CCCC2=O)[C@@H]1O,Potency,[1],inactive
same,Potency,[2],inactive
same,Potency,[3],inactive
same,Potency,[5],inactive
C[C@H]1[C@H]2CC[C@H]3[C@@H]4CC=C5C[C@@H](N(C)C)CC[C@]5(C)[C@H]4CC[C@]23CN1C,Potency,[1],inactive
same,Potency,[2],inactive
same,Potency,[3],inactive
same,Potency,[5],inactive
NC(=O)NS(=O)(=O)c1ccc(Cl)cc1,Potency,[1],inactive
same,Potency,[2],inactive
same,Potency,[3],inactive
same,Potency,[5],inactive
C[C@H]1O[C@@H](n2cc(F)c(=O)[nH]c2=O)[C@H](O)[C@@H]1O,Potency,[1],inactive
same,Potency,[2],3.76 µM (active) and 2.35 µM (active)
same,Potency,[3],2.11 µM (active) and 1.05 µM (active)
same,Potency,[5],inactive
NC(=O)NS(=O)(=O)c1ccc(N)cc1,Potency,[1],inactive
same,Potency,[2],inactive
same,Potency,[3],inactive
same,Potency,[5],inactive
CN1N=C(C(N)=O)CCC1=O,Potency,[1],inactive
same,Potency,[2],inactive
same,Potency,[3],inactive
same,Potency,[5],inactive
Cc1nc(NC(=O)N2CCC[C@H]2C(N)=O)sc1-c1ccnc(C(C)(C)C(F)(F)F)c1,Potency,[1],inactive
same,Potency,[2],13 µM (active)
same,Potency,[3],11.6 µM (active) and 16.6 µM (active)
same,Potency,[5],11.2 µM (active)
O=C1O[C@H](CO)[C@@H](O)[C@H](O)[C@H]1O,Potency,[1],inactive
same,Potency,[2],inactive
same,Potency,[3],inactive
same,Potency,[5],inactive
N[C@@H](CCC(=O)N[C@@H](CS)C(=O)NCC(=O)O)C(=O)O,Potency,[1],inactive
same,Potency,[2],inactive
same,Potency,[3],inactive
same,Potency,[5],inactive
OC[C@@H](O)[C@@H](O)[C@H](O)[C@H](O)CO,Potency,[1],inactive
same,Potency,[2],inactive
same,Potency,[3],inactive
same,Potency,[5],inactive
CC(C)(Oc1ccc(C2CC2(Cl)Cl)cc1)C(=O)O (configuration not stated),Potency,[1],inactive
same,Potency,[2],inactive
same,Potency,[3],inactive
same,Potency,[5],inactive
Cc1nc(-c2ccc(Cl)cc2)oc1COC(C)(C)C(=O)O,Potency,[1],inactive
same,Potency,[2],inactive
same,Potency,[3],inactive
same,activity (max response),[4],-4.84%
same,Potency,[5],inactive
O=C(O)[C@H](CC(=O)N1C[C@H]2CCCC[C@H]2C1)Cc1ccccc1,Potency,[1],inactive
same,Potency,[2],inactive
same,Potency,[3],inactive
same,activity (max response),[4],1.52%
same,Potency,[5],inactive
O=C1NC(=O)[C@@]2(CCOc3ccc(F)cc32)N1,Potency,[1],inactive
same,Potency,[2],inactive
same,Potency,[3],inactive
same,activity (max response),[4],3.16%
same,Potency,[5],inactive
C=C(CC)C(=O)c1ccc(OCC(=O)O)c(Cl)c1Cl,Potency,[1],inactive
same,Potency,[2],13.3 µM (active)
same,Potency,[3],15 µM (active)
same,Potency,[5],9.2 µM (active)
COc1nccnc1NS(=O)(=O)c1ccc(N)cc1,Potency,[1],inactive
same,Potency,[2],inactive
same,Potency,[3],inactive
same,activity (max response),[4],1.63%
same,Potency,[5],inactive
CN(C)CCN1C(=O)c2ccccc2N(C)c2ccccc21,Potency,[1],inactive
same,Potency,[2],inactive
same,Potency,[3],inactive
same,activity (max response),[4],-13.1%
same,Potency,[5],inactive
C[N+]1(C)CCCC(OC(=O)C(O)(c2ccccc2)c2ccccc2)C1 (configuration not stated),Potency,[1],inactive
same,Potency,[2],inactive
same,Potency,[3],inactive
same,Potency,[5],inactive
